In PubChem BioAssay AID2320 (National Center for Advancing Translational Sciences (NCATS), 2010):
Records with an inconclusive call do not appear. A number with no mark means an inactive call. Active and inactive are the calls of the source. The call rests on the fitted dose curve.

Experiment: A qHTS for Small Molecule Inhibitors of Shiga Toxin (Confirmatory); further: nearly all actives have a fitted effect of over 75% in size; on activity, positive = inhibition of toxin: 0% is about no effect
Settings: Cell-based Shiga toxin protection reporter assay; series mostly up to 38.3 µM; activity, positive = inhibition of toxin: at the top concentration
Potency means the concentration at half of the fitted maximal effect.

| SMILES | activity, positive = inhibition of toxin [%] | Potency |
| --- | --- | --- |
| Cc1cccc(C(=O)Nc2scc(CC(C)C)c2C(=O)O)c1 | -17.8 | – |
| COCCCn1c(SCC(=O)OC2CCCCC2)nnc1-c1cccs1 | -10.4 | – |
| COC(=O)c1c(NC(=O)c2ccn(C)n2)sc2c1CCC2 | – | 2.83 µM (active) |
| O=C(/C=C/C#Cc1cccc(NS(=O)(=O)c2ccccc2)c1)NO | – | 11.3 µM (active) |
| O=C(CN1CCN(c2ncc(C(F)(F)F)cc2Cl)CC1)NC(=O)NCc1ccccc1 | -15.7 | – |
| CC1CCCC(C)N1C(=O)Cn1nnc(-c2ccccc2)n1 (stereo not drawn) | 9.73 | – |
| Cc1nn(-c2ccc(Cl)cc2)c(N)c1C(O)(CSc1nccn1C)C(F)(F)F (stereo not drawn) | 53.7 | – |
| O=C(NCC1CCCO1)Nc1ccc2c(c1)OCO2 (stereo not drawn) | – | 22.5 µM (active) |
| CC(=O)N[C@@H](Cc1c[nH]c2ccccc12)C(=O)OCC(=O)Nc1ccc(Cl)c(S(=O)(=O)N(C)C)c1 | 17.4 | – |
| Cc1nnc(N2C(=O)C(=O)/C(=C(/O)c3ccc4c(c3)OCCO4)C2c2ccc([N+](=O)[O-])cc2)s1 (stereo not drawn) | 3.86 | – |
| Cc1cc(NC(=O)/C=C/c2ccc(Br)cc2)no1 | – | 8.95 µM (active) |
| COc1ccc(NC(=O)c2c(Cl)n(C)c3ccccc23)cc1 | – | 11.3 µM (active) |
| CCOc1cc(S(=O)(=O)N2CCN(Cc3ccccc3)CC2)ccc1Br | -26.4 | – |
| COc1ccc(C(=O)Nc2ccccc2C(=O)NCc2ccco2)cc1 | – | 5.65 µM (active) |
| Cn1nccc1C(=O)Nc1sc2c(c1C#N)CCCC2 | – | 20 µM (active) |
| O=C(Cc1cccs1)Nc1ccc(-c2nnc(-c3ccco3)o2)cc1 | – | 4 µM (active) |
| COc1cccc(C(C(=O)NC2CCCC2)N(C(=O)c2ccco2)C2CC2)c1OC (stereo not drawn) | – | 8.95 µM (active) |
| Cc1noc(/C=C/c2ccco2)c1S(=O)(=O)N1CCC(C(=O)N(C)Cc2ccccc2)CC1 | – | 22.5 µM (active) |
| O=C(Cc1c(F)cccc1Cl)c1ccc(O)cc1O | 45.2 | – |

| SMILES | activity, positive = inhibition of toxin [%] | Potency |
| --- | --- | --- |
| O=C(NCC(=O)N1CCCC(C(F)(F)F)C1)c1ccc(Oc2ccccc2)cc1 (stereo not drawn) | 11.5 | – |
| O=C(O)c1cc(S(=O)(=O)Nc2ccc(OCc3ccccc3)cc2)ccc1Br | – | 7.11 µM (active) |
| O=C(CCN1C(=O)c2cccc3cccc(c23)C1=O)NC1CCS(=O)(=O)C1 (stereo not drawn) | -2.99 | – |
| CCOc1ncccc1C(=O)Nc1c(C)n(C)n(-c2ccccc2)c1=O | -36 | – |
| O=C(Cc1cccs1)Nc1nc(-c2ccc(F)c(F)c2)cs1 | – | 6.34 µM (active) |
| CCNc1c(NC(=O)c2cccs2)c(=O)oc2ccccc12 | 24.2 | – |
| CC(=O)Nc1cccc(NC(=O)CSc2nc3ccccc3o2)c1 | -0.494 | – |
| COC(=O)c1ccc(C)c(NC(=O)CCSc2ccc(Cl)cc2)c1 | -30.1 | – |
| Fc1ccccc1N=C1Nc2cccc3cccc1c23 | 35 | – |
| COc1cc(O)c2c(c1)oc(=O)c1c3cc(O)c(O)cc3oc21 | – | 7.98 µM (active) |
| COc1ccccc1-n1cnnc1SCC(=O)Nc1ccccc1 | – | 22.5 µM (active) |
| CCn1cc(C(=O)NCc2ccccc2Cl)cn1 | -9.3 | – |
| C=C1C(O)C2OC3(CCC(/C=C/C(C)C4CC(C)=CC5(OC(CC(C)(O)C(=O)O)CCC5O)O4)O3)CCC2OC1C(O)CC(C)C1OC2(CCCCO2)CCC1C (stereo not drawn) | – | 20 µM (active) |
| COc1ccc(-c2cc(-c3ccccc3O)[nH]n2)cc1OC | – | 2.25 µM (active) |
| O=C(NCCc1c[nH]c2ccccc12)C(F)(F)F | -21.6 | – |
| CCOC(=O)C1=C(C)NC(=O)NC1c1ccc(OCC(=O)Nc2ccccc2)c(OC)c1 (stereo not drawn) | -50.5 | – |
| O=c1cc(-c2cccc(F)c2)[nH]c2ccc(Cl)cc12 | -10.8 | – |
| COc1ccc2[nH]c(-c3ccccc3)cc(=O)c2c1 | – | 0.0711 µM (active) |
| COc1cc2c(c(OC)c1OC)-c1c(cc(OC)c(OC)c1OC)C[C@](C)(O)[C@@H](C)C2 | 34.8 | – |
